Data from PubChem BioAssay (NCATS).
“And” between values parts separate entries of the source, which are not always exact repeats. Equal values may be shown once. Records with an inconclusive call do not appear. The source made the active and inactive calls. Calls come from the whole dose curve; as a rule, active = well fitted curve in the direction sought with a large enough effect; inconclusive = small, poorly fitted or top-dose-only effect, or another doubt; inactive = no such curve, though single readings can be large; an effect the other way counts as inactive or inconclusive.

Tests used:
[1] = Quantitative highthroughput screen to assess conditional lethalithy of NOMO1 cells grown in RPMI1640 with untreated serum (RPMI+s) (AID 1963876); settings: NOMO1 AML cells in RPMI+serum, CellTiter-Glo viability, 48 h; series mostly up to 45.8 µM; note: nearly all actives have a fitted effect of over 35% in size;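 for viability: 100% = DMSO wells and 0% = empty wells without cells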
Outline: (§1)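 Each medium arm—HPLM with 10% dialyzed FBS, or RPMI1640 with 5 mM glucose and 10% untreated or dialyzed FBS—was screened against an 11-point, 3-fold compound titration for 48 h at 37 °C, with CellTiter-Glo luminescence as endpoint.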

[2] = Quantitative highthroughput screen to assess conditional lethalithy of NOMO1 cells grown in RPMI1640 with dialyzed fetal bovine serum (RPMI+ds) (AID 1963877); settings: NOMO1 in RPMI+dialyzed FBS viability, ATP luminescence, 48 h; series mostly up to 45.8 µM; note: nearly all actives have a fitted effect of over 30% in size;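 for viability: 100% = DMSO control wells and 0% = empty wells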
Outline: as §1

[3] = Quantitative highthroughput screen to assess conditional lethalithy of NOMO1 cells grown in Human Plasma-Like Medium with dialyzed fetal bovine serum (HPLM+ds) (AID 1963878); settings: NOMO1 AML cells in HPLM+ds, CellTiter-Glo viability, 48 h; series mostly up to 45.8 µM; note: nearly all actives have a fitted effect of over 35% in size;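 for viability: 100% = DMSO wells and 0% = empty wells on each plate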
Outline: as §1

[4] = Quantitative highthroughput screen to assess conditional lethalithy of P12 Ichikawa cells grown in Human Plasma-Like Medium with dialyzed fetal bovine serum (HPLM+ds) (AID 1963879); settings: ATP luminescence, 48 h; Potency: viability; series mostly up to 45.8 µM; note: nearly all actives have a fitted effect of over 35% in size
Outline: as §1

[5] = Quantitative highthroughput screen to assess conditional lethalithy of P12 Ichikawa cells grown in RPMI1640 with dialyzed fetal bovine serum (RPMI+ds) (AID 1963880); settings: ATP luminescence, 48 h; Potency: P12-Ichikawa viability; series mostly up to 45.8 µM; note: nearly all actives have a fitted effect of over 35% in size;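 for viability: 100% = DMSO wells and 0% = empty wells on each plate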
Outline: as §1

[6] = Quantitative highthroughput screen to assess conditional lethalithy of P12 Ichikawa cells grown in RPMI1640 with untreated serum (RPMI+s) (AID 1963881); settings: ATP luminescence, 48 h; Potency: viability; series mostly up to 45.8 µM; note: nearly all actives have a fitted effect of over 35% in size;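 for viability: 100% = DMSO wells and 0% = empty wells without cells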
Outline: as §1

[7] = Quantitative highthroughput screen to assess conditional lethalithy of SEM cells grown in Human Plasma-Like Medium with dialyzed fetal bovine serum (HPLM+ds) (AID 1963882); settings: SEM B-ALL cells in HPLM+ds, CellTiter-Glo viability, 48 h; series mostly up to 45.8 µM; note: nearly all actives have a fitted effect of over 35% in size
Outline: as §1

[8] = Quantitative highthroughput screen to assess conditional lethalithy of SEM cells grown in RPMI1640 with unreated serum (RPMI+s) (AID 1963883); settings: SEM B-ALL cells, CellTiter-Glo viability, 48 h; series mostly up to 45.8 µM; note: nearly all actives have a fitted effect of over 35% in size;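 for viability: 100% = DMSO wells and 0% = empty wells without cells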
Outline: as §1

[9] = Quantitative highthroughput screen to assess conditional lethalithy of SEM cells grown in RPMI1640 with dialyzed fetal bovine serum (RPMI+ds) (AID 1963884); settings: SEM B-ALL cells, RPMI+dialyzed FBS, CellTiter-Glo viability, 48 h; series mostly up to 45.8 µM; note: nearly all actives have a fitted effect of over 35% in size;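 for viability: 100% = DMSO control wells and 0% = empty wells without cells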
Outline: as §1

[10] = Cellular viability qHTS for adrenocortical cancer (ACC) cell line SW-13 (AID 1963989); settings: SW-13 ACC cells viability, CellTiter-Glo, 48 h; activity (max response): hits give low values; note: nearly all actives have a fitted effect of over 65% in size;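 for activity (max response): cells grown in serum-free medium with ITS supplement; % is set by controls: 0 for no effect and ±100 for the full control effect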
Outline: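 Compound titrations (up to 46 uM final, in DMSO) were applied to SW-13 cells for 48 h at 37C/5% CO2. Reading used CellTiter-Glo after 20 min at room temperature; fitted curves yielded IC50 and efficacy.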

[11] = Cellular viability qHTS for adrenocortical cancer (ACC) cell line NCI-H295R (AID 1963990); settings: CellTiter-Glo ATP luminescence, 48 h; series mostly up to 46.1 µM; note: nearly all actives have a fitted effect of over 60% in size
Outline: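 Readout: CellTiter-Glo luminescence, 20 min RT. Exposure: 48 h, 37C/5% CO2. Cells: NCI-H295R, ITS-DMEM serum-free. Range: up to 46 uM. Analysis: 4PL fit, IC50 plus efficacy.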
Potency is the fitted concentration of half-maximal effect.

CC(C)c1ccc2oc3nc(N)c(C(=O)O)cc3c(=O)c2c1
inactive: Potency [1] | Potency [2] | Potency [3] | Potency [4] | Potency [5] | Potency [6] | Potency [7] | Potency [8] | Potency [9] | activity (max response) [10] -3.22% and -4.54% | Potency [11]

O=C(Nc1c(Cl)cncc1Cl)c1ccc(OC(F)F)c(OCC2CC2)c1
inactive: Potency [1] | Potency [2] | Potency [3] | Potency [4] | Potency [5] | Potency [6] | Potency [7] | Potency [8] | Potency [9] | activity (max response) [10] 5.46% | Potency [11]

CC(C)[C@H](C(=O)Nc1ccc(C(=O)NO)cc1)c1ccccc1
active: Potency [1] 3.32 µM | Potency [2] 2.64 µM | Potency [3] 2.64 µM | Potency [4] 2.35 µM | Potency [5] 2.35 µM | Potency [6] 2.09 µM | Potency [7] 1.48 µM | Potency [8] 1.66 µM | Potency [9] 1.48 µM | Potency [11] 1.26 µM

Nc1ccc(S(=O)(=O)Nc2ccnn2-c2ccccc2)cc1
inactive: Potency [1] | Potency [2] | Potency [3] | Potency [4] | Potency [5] | Potency [6] | Potency [7] | Potency [8] | Potency [9] | activity (max response) [10] 3.92% | Potency [11]

Cc1cc(OCCCc2c(C(=O)O)n(Cc3cccnc3)c3c(-c4c(COc5ccc(N6CCN([S+](C)(=O)[O-])CC6)cc5)nn(C)c4C)cccc23)cc(C)c1Cl
inactive: Potency [1] | Potency [2] | Potency [3] | Potency [4] | Potency [5] | Potency [6] | Potency [7]
active: Potency [9] 18.7 µM

COc1cc2nc(-c3ccc(N4CCN(C)CC4)cc3)nc(NCCN3CCOCC3)c2cc1OC
active: Potency [1] 1.66 µM | Potency [2] 0.743 µM | Potency [3] 0.526 µM | Potency [4] 5.26 µM | Potency [5] 2.64 µM | Potency [6] 2.96 µM | Potency [7] 0.166 µM | Potency [8] 0.469 µM | Potency [10] 17.8 µM | Potency [11] 3.55 µM
